Where a name gives a salt, the structure may show the parent alone. Unmarked numbers belong to inactive results.

One test relates to primary human airway basal cells (HBEC, luciferase-transduced). Nature of the test: proliferation (luciferase bioluminescence) Z score relative to plate mean; higher = more proliferation / more cells, active = 1.96 or more. The note with it: donor: 1; 0.5 µM; library: ENZO Libraries; 4 days. The method, then:
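Primary human bronchial epithelial (airway basal) cells from two donors, lentivirally transduced with pHIV-Luc-ZsGreen, were seeded at 2000 cells/well in 384-well plates in FAD medium with ENZO or Prestwick library compounds and cultured for 4 days. Luciferin was then added and bioluminescence was read as a measure of cell number. Relative light units were converted to Z scores against the plate, and the mean of triplicate wells is reported.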
In the case of `O=C1Nc2ccccc2/C1=C1/Nc2ccccc2C1=O` [Indirubin], the proliferation is -0.759.

As for `CCCCCCCCCC(=O)N[C@@H](CCCN=C(N)N)C(=O)N[C@H](C(=O)N[C@@H](CCCCN)C(=O)N[C@@H](CCCN=C(N)N)C(=O)CCl)C(C)C`, the proliferation is 0.21.

For the compound `N#CC(=C(/N)Sc1ccccc1N)/C(C#N)=C(/N)Sc1ccccc1N`, the proliferation is -1.3.

Take `N=C(N)Nc1ccc(C(=O)Oc2ccc3cc(C(=N)N)ccc3c2)cc1` [Nafamostat mesylate]: the proliferation is 0.0117.

As to `COCc1cc(O)c(O)c(O)c1-c1c(COC)cc(O)c(O)c1O`, the proliferation is -0.578.

Regarding `Nc1ccccc1NC(=O)CCCCCCC(=O)Nc1ccccc1`, the proliferation is 0.133.

As to `COc1cc2ncc(-c3ccccc3)nc2cc1OC`, the proliferation was 2.2 (active).

On to `O=C(O)c1ccc2nc(-c3ccccc3)c(-c3ccccc3)nc2c1`, for which the proliferation is -0.199.

On to `N[C@H](C(=O)O)[C@@H]1CC(Cl)=NO1` [Acivicin], for which the proliferation was -0.75.

On to `CNC(=O)[C@H](Cc1c[nH]c2ccccc12)NC(=O)[C@@H](CC(=O)NO)CC(C)C`, for which the proliferation was -0.298.

With `CCCCCCCCCCCCC/C=C/[C@@H](O)[C@@H](N)CO` [D-erythro-Sphingosine], the proliferation is -0.0291.

Consider `O=C1c2ccccc2C(=O)c2c(NCCc3ccc(O)cc3)ccc(NCCc3ccc(O)cc3)c21`, for which the proliferation was 0.275.

As for `O=C(NCCCCN1CCOCC1)c1cc2ccccc2o1`, the proliferation was -0.215.

As to `COC(=O)C[C@H](NC(=O)[C@H](C)NC(=O)[C@@H](NC(=O)OCc1ccccc1)C(C)C)C(=O)CF`, the proliferation is -0.208.

For `CSCCC(C=O)NC(=O)C(CC(C)C)NC(=O)[C@H](CC(C)C)NC(C)=O` (stereo not given in full) [Calpain Inhibitor II (ALLM)], the proliferation was 0.241.

For the compound `CC(C)C[C@H](NC(=O)[C@H]1O[C@@H]1C(=O)O)C(=O)NCCCCN=C(N)N`, the proliferation is -0.0103.

Consider `NCCCC[C@H](N[C@@H](CCc1ccccc1)C(=O)O)C(=O)N1CCC[C@H]1C(=O)O` [Lisinopril], for which the proliferation was -0.405.

Consider `CC(C)CCNC(=O)[C@H](CC(C)C)NC(=O)[C@H]1O[C@@H]1C(=O)O`, for which the proliferation is -0.298.

Turning to `N#C/C(=C\c1ccc(O)c(O)c1)C(=O)Nc1ccccc1`, the proliferation was 0.183.

As to `CC(C)C[C@H](NC(=O)[C@@H](O)[C@H](N)Cc1ccccc1)C(=O)O`, the proliferation was -0.66.

Staying with this test, now noted: donor: 1; 5 µM; library: ENZO Libraries; 4 days.
Take `O=C1Nc2ccccc2/C1=C1/Nc2ccccc2C1=O` [Indirubin]: the proliferation was -1.2.

Turning to `CCCCCCCCCC(=O)N[C@@H](CCCN=C(N)N)C(=O)N[C@H](C(=O)N[C@@H](CCCCN)C(=O)N[C@@H](CCCN=C(N)N)C(=O)CCl)C(C)C`, the proliferation is 0.0695.

Regarding `N#CC(=C(/N)Sc1ccccc1N)/C(C#N)=C(/N)Sc1ccccc1N`, the proliferation was -1.33.

As for `N=C(N)Nc1ccc(C(=O)Oc2ccc3cc(C(=N)N)ccc3c2)cc1` [Nafamostat mesylate], the proliferation is -0.0211.

Consider `COCc1cc(O)c(O)c(O)c1-c1c(COC)cc(O)c(O)c1O`, for which the proliferation is -0.416.

As for `Nc1ccccc1NC(=O)CCCCCCC(=O)Nc1ccccc1`, the proliferation is 0.0632.

With `COc1cc2ncc(-c3ccccc3)nc2cc1OC`, the proliferation is 2.78 (active).

On to `O=C(O)c1ccc2nc(-c3ccccc3)c(-c3ccccc3)nc2c1`, for which the proliferation is -0.68.

Take `N[C@H](C(=O)O)[C@@H]1CC(Cl)=NO1` [Acivicin]: the proliferation was -1.56.

In the case of `CNC(=O)[C@H](Cc1c[nH]c2ccccc12)NC(=O)[C@@H](CC(=O)NO)CC(C)C`, the proliferation was -0.522.

On to `CCCCCCCCCCCCC/C=C/[C@@H](O)[C@@H](N)CO` [D-erythro-Sphingosine], for which the proliferation was 0.187.

On to `O=C1c2ccccc2C(=O)c2c(NCCc3ccc(O)cc3)ccc(NCCc3ccc(O)cc3)c21`, for which the proliferation was -0.000622.

Turning to `O=C(NCCCCN1CCOCC1)c1cc2ccccc2o1`, the proliferation is -0.00355.

Turning to `COC(=O)C[C@H](NC(=O)[C@H](C)NC(=O)[C@@H](NC(=O)OCc1ccccc1)C(C)C)C(=O)CF`, the proliferation is -0.0506.

For the compound `CSCCC(C=O)NC(=O)C(CC(C)C)NC(=O)[C@H](CC(C)C)NC(C)=O` (stereo not given in full) [Calpain Inhibitor II (ALLM)], the proliferation was -0.104.

Take `CC(C)C[C@H](NC(=O)[C@H]1O[C@@H]1C(=O)O)C(=O)NCCCCN=C(N)N`: the proliferation was -0.0032.

For the compound `NCCCC[C@H](N[C@@H](CCc1ccccc1)C(=O)O)C(=O)N1CCC[C@H]1C(=O)O` [Lisinopril], the proliferation was 0.0284.

As to `CC(C)CCNC(=O)[C@H](CC(C)C)NC(=O)[C@H]1O[C@@H]1C(=O)O`, the proliferation was -0.117.

With `N#C/C(=C\c1ccc(O)c(O)c1)C(=O)Nc1ccccc1`, the proliferation is 0.06.

As for `CC(C)C[C@H](NC(=O)[C@@H](O)[C@H](N)Cc1ccccc1)C(=O)O`, the proliferation was -0.519.
